This excerpt belongs to a sample that is enriched for hits.
KDM5B inhibitor = KDM5B demethylase inhibition | Q9UGL1 | KDM5B demethylase, FDH-coupled NADH fluorescence (FDH is formaldehyde dehydrogenase) | Potency, µM (series often up to 57.7 µM), most hits filed as inhibitors | hit rate 2.6% among 220,000 | AID 1347165; active = well fitted inhibition curve with a large enough effect; note: 0% is about no effect; nearly all actives have a fitted effect of over 70% in size
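Compound dilutions met 200 nM (final) KDM5BΔAP for 10 min at room temperature before substrate addition. The substrate mix held 12.5 µM H3K4me3 with cofactors 25 µM α-ketoglutarate and 50 µM Fe²⁺. NADH signal gain over 30 min defined activity.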
Active calls of the source: *; [ ] = remark or other dose. Potency is the fitted concentration of half-maximal effect.

For COc1ccc(-c2ccc3nnc(CNC(=O)c4ccc(C#N)cc4)n3n2)cc1 the results were KDM5B inhibitor inactive.
`Cc1cnc(NC(=O)c2ccc3c(c2)OCCN(c2ccccc2)C3)s1` gave KDM5B inhibitor 28µM*.
`N#Cc1cccc(CN2CCC[C@H]2c2nc(-c3cncnc3N)no2)c1` gave KDM5B inhibitor inactive.
COc1ccc(CN2CCOC(c3cccnc3)C2)cc1Cn1cccn1 (stereo not given) was read as KDM5B inhibitor inactive.
Screening CC1=C[C@@H](CNC(=O)c2ccccc2)[C@H](C(C)C)C[C@H]1CC(=O)N1CCN(C)CC1 returned KDM5B inhibitor inactive.
CN(C)c1cccc(-c2cc(C(=O)NCc3cccnc3)c3c(c2)ncn3C)c1 was read as KDM5B inhibitor inactive.
O=C(Nc1c(NC2CCCC2)c2ccccc2oc1=O)NC1CCCCC1 was read as KDM5B inhibitor inactive.
For COC(=O)c1ccccc1NC(=O)CSc1nc2nc(C)cc(C)n2n1 the results were KDM5B inhibitor inactive.
For Fc1ccc2nc([C@H]3CCN(Cc4ncc[nH]4)C3)[nH]c2c1 the results were KDM5B inhibitor 28µM*.
For CCOC(=O)c1ccc2ncc(C(=O)OCC)c(NCCc3ccc(OC)c(OC)c3)c2c1 the results were KDM5B inhibitor inactive.
Screening COc1ccc(C(=O)NC2CCCN(c3cc(-c4ccc(Cl)cc4)[nH]n3)C2)cc1 (stereo not given) returned KDM5B inhibitor inactive.
For COc1ccc(C2(C(=O)N3CC[C@H](CO)[C@H](NC(=O)C4CC4)C3)CC2)cc1 the results were KDM5B inhibitor inactive.
For COc1cc(C(=O)Nc2c(N3CCCC3)c3ccccc3oc2=O)cc(OC)c1OC the results were KDM5B inhibitor inactive.
OC1CCN(c2ccnc(N3CC[C@@H](c4ccc5c(c4)OCO5)[C@H](O)C3)n2)CC1 was read as KDM5B inhibitor inactive.
CNC(=O)[C@@H](Cc1ccccc1)N1CCC[C@H]1C(=O)NCc1cccnc1 was read as KDM5B inhibitor inactive.
CCOC(=O)CN1CCN(C(=O)CCc2cc3ccc(C)cc3[nH]c2=O)CC1 was read as KDM5B inhibitor 25µM*.
For Fc1cccc(-c2nc(CN3CCOCC3)co2)c1 the results were KDM5B inhibitor inactive.
For Cc1nc(/C=C/C(=O)N2CCCC2)cs1 the results were KDM5B inhibitor inactive.
CC(C)(C)NC(=O)CN1CCN(C(=O)CCc2ncc(-c3ccccc3)o2)CC1 was read as KDM5B inhibitor inactive.
For CC(C)n1c(C2CCN(C(=O)CC3CCCC3)CC2)nn(C)c1=O the results were KDM5B inhibitor inactive.
Cc1ccc(CNC(=O)N2CCC(c3ncc(C)n3C(C)C)C2)cc1 (stereo not given) was read as KDM5B inhibitor inactive.
Screening O=C(Nc1ccnn1Cc1ccccc1)c1cc(=O)c2ccc(Br)cc2o1 returned KDM5B inhibitor inactive.
`C=CCNC(=O)NC(=O)CN(CC(=O)Nc1c(C)cccc1C)CC(=O)Nc1c(C)cccc1C` gave KDM5B inhibitor inactive.
CCOC(=O)C[C@@H]1C[C@@H](C(C)C)[C@H](CNC(=O)C2CC2)C=C1C was read as KDM5B inhibitor inactive.
Screening CC(=O)Nc1cccc(-c2nc(-c3ccccc3)no2)c1 returned KDM5B inhibitor inactive.
For Cc1c(C(C)NC(=O)c2cc(CC(C)C)nn2C)cnn1-c1ccccc1 (stereo not given) the results were KDM5B inhibitor inactive.
Screening Cc1nc(CN2Cc3nc(-c4ccccc4F)ccc3OCC2=O)cs1 returned KDM5B inhibitor inactive.
For O=C(NCc1cccs1)c1cc(-c2cccnc2)nc2ccccc12 the results were KDM5B inhibitor inactive.
Screening O=C(NCc1nnc2cc(-c3nc(C4CC4)no3)ccn12)c1ccccc1F returned KDM5B inhibitor 8.9µM*.
For CC(C)c1ccc([S+](=O)([O-])c2nnn3c2nc(N2CCC(F)CC2)c2ccccc23)cc1 the results were KDM5B inhibitor inactive.
O=C(NCC1CN(CC2CC2)CC12CN(c1ccccc1)C2)c1ccccc1 (stereo not given) was read as KDM5B inhibitor inactive.
Screening CN(C)C(=O)N1CCC2(CC1)CN(C(=O)c1cccc3[nH]ccc13)Cc1ccccc1O2 returned KDM5B inhibitor 50µM*.
For COc1ccc(C2=CC(c3ccccc3F)n3ncc(C(=O)Nc4ccc(C)cc4)c3N2)cc1 (stereo not given) the results were KDM5B inhibitor inactive.
CC(C)C(=O)N1CCc2ccc(OCc3nc(C(=O)N4CCCC4)co3)cc2C1c1cccc(F)c1 (stereo not given) was read as KDM5B inhibitor inactive.
`CC(C)n1nc(OC(C)(C)C(=O)NC2CCC(O)CC2)c2cc(CN3CCOCC3)ccc21` (stereo not given) gave KDM5B inhibitor 25µM*.
For CCc1sc(C(=O)NCc2cccnc2)cc1C the results were KDM5B inhibitor inactive.
For COc1ccc(-c2nnsc2C(=O)NC2CCCC2)cc1 the results were KDM5B inhibitor inactive.
Screening Brc1cccc(-c2noc(-c3cnccn3)n2)c1 returned KDM5B inhibitor inactive.
Screening Cc1ccc(C(=O)N2CCC3(CC2)N(c2ccccc2)C(=O)CS3(=O)=O)cc1 returned KDM5B inhibitor inactive.
`O=C(C1CC(=O)N(c2n[nH]c3ccccc23)C1)N1CCC(c2nc3ccccc3[nH]2)CC1` (stereo not given) gave KDM5B inhibitor inactive.
Cc1ccc(C)c(NC(=S)NC(=O)c2cncc(Br)c2)c1 was read as KDM5B inhibitor inactive.
`Cc1ccc(C(=O)NCc2nnc3ccc(-c4ccccc4)nn23)c(C)c1` gave KDM5B inhibitor 28µM*.
Cc1ccc(CCNC(=O)c2cc(-c3ccc(Cl)cc3)n[nH]2)cc1 was read as KDM5B inhibitor inactive.
Cc1ccc(CNC(=O)N2CCC(Cc3noc(C4CCOCC4)n3)C2)cc1 (stereo not given) was read as KDM5B inhibitor inactive.
COCCNC(=O)[C@@H]1C[C@@H](c2ccc(F)cc2)N([S+](=O)([O-])c2cccnc2)C1 was read as KDM5B inhibitor 35µM*.
`O=C(c1cccc2nc3ccccc3nc12)N1CCOCC1` gave KDM5B inhibitor inactive.
`COC(=O)CNC(=O)C1CCc2nnc(CNC(=O)c3ccccc3)n21` (stereo not given) gave KDM5B inhibitor inactive.
`CCc1nonc1NC(=O)c1oc2ccc(Br)cc2c1C` gave KDM5B inhibitor inactive.
For Cc1cc(=O)n2c3ccccc3nc2n1CC(=O)c1ccc(Cl)cc1 the results were KDM5B inhibitor inactive.
CN1CCCCC1CCn1cnc2c1c(=O)n(C)c(=O)n2C (stereo not given) was read as KDM5B inhibitor inactive.
CC(C)Cc1nc2nccc(-c3ccc4c(c3)OCCCO4)n2n1 was read as KDM5B inhibitor 28µM*.
Screening COc1ccccc1-c1cc2c(nc1OC)nc(CC1CC1)n2C returned KDM5B inhibitor 40µM*.
Screening COC1CCC12CCN(C(=O)Cc1cccc(F)c1)CC2 (stereo not given) returned KDM5B inhibitor inactive.
Screening CCOc1ccc(N2C(=O)N(Cc3c(F)cccc3Cl)c3ccccc3S2(=O)=O)cc1 returned KDM5B inhibitor inactive.
COc1ccc(C(=O)N[C@@H]2CCC[C@@H]2C(=O)NCCN2CCCCC2)cn1 was read as KDM5B inhibitor inactive.
